The supplement of paper PMC7801607

How the values were obtained:
[1] = test system: CHO; experiment: % viability of CHO cells (MTT); higher = less toxic; details: 48 h
Method in brief: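 Viability was given as a percentage of untreated cells and measured colorimetrically by the tetrazolium (MTT) assay. Before this, CHO cells at 10^6 cells/well in 200 µL attached overnight, then received fresh medium containing compound at 2 or 20 µM for 48 h.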

[2] = test system: HepG2-A16-CD81; experiment: % inhibition of HepG2 viability (CellTiter-Glo); higher = more toxic; details: 5 µM
[3] = test system: Plasmodium falciparum NF54 stage IV/V gametocytes; experiment: % inhibition of gametocyte viability (PrestoBlue); higher = more inhibition; details: 48 h
Method in brief: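 Values are percent inhibition of gametocyte viability, normalised to vehicle and kill controls in a single run. Stage IV/V NF54 gametocytes (2% gametocytaemia, 5% haematocrit, 100 µL/well) were held with compound at 1 or 5 µM for 48 h at 37 °C, stationary and hypoxic. Viability was read as 612 nm fluorescence on 70 µL of supernatant after a 2 h incubation with 10 µL PrestoBlue.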

[4] = test system: Plasmodium falciparum NF54 asexual blood stage; experiment: % inhibition of asexual blood stage proliferation (pLDH); higher = more inhibition; details: 72 h
Method in brief: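 Using 96-well plates, the screen was run twice on separate occasions with Plasmodium falciparum NF54 ring-stage cultures at 1% haematocrit and 2% parasitaemia. Each culture was exposed to compound at 2 or 20 µM for 72 h at 37 °C under a gas mix of 4% CO2, 3% O2 and 93% N2. After incubation, the parasite lactate dehydrogenase assay was read colorimetrically at 620 nm. From this readout, percent inhibition of asexual proliferation was derived against control wells.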

[5] = test system: Plasmodium falciparum NF54 stage IV/V gametocytes; experiment: % inhibition of gametocyte viability (ATP bioluminescence); higher = more inhibition; details: 24 h
Method in brief: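 Viability of stage IV/V NF54 gametocytes is given as percent inhibition, normalised to control wells in a single run. Gametocytes enriched on density gradients were seeded at 30,000 per well in 96-well plates with compound at 1 or 5 µM and held at 37 °C for 24 h. ATP was then read with the Promega BacTiter Glo bioluminescence system.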

[6] = test system: Plasmodium falciparum NF54 stage IV/V gametocytes; experiment: % inhibition of gametocyte viability (luciferase reporter); higher = more inhibition; details: 48 h
Method in brief: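 Compound at 1 or 5 µM was added to stage IV/V NF54-Pfs16-GFP-Luc gametocytes (2% gametocytaemia, 2% haematocrit) and incubated stationary and hypoxic at 37 °C for 48 h. A GloMax-Multi+ reader measured luminescence over 10 s integration on 30 µL lysate plus 30 µL Promega luciferin substrate. Percent inhibition values were normalised to controls within a single run.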

[7] = test system: Plasmodium berghei ANKA liver stage in HepG2-A16-CD81; experiment: % inhibition of liver stage parasite viability (luciferase); higher = more inhibition; details: 5 µM; 48 h
Description: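 Single-concentration screen of the MMV Pandemic Response Box. P. falciparum NF54 asexual blood stages: pLDH assay, 72 h at 37 °C, 2 and 20 µM, n=2. Stage IV/V gametocytes (NF54): luciferase reporter (NF54-Pfs16-GFP-Luc, 48 h), ATP bioluminescence (24 h) and PrestoBlue (48 h) at 1 and 5 µM, n=1. P. berghei liver stage (luciferase in HepG2-A16-CD81, 48 h post infection) at 5 µM, n=4. All normalised to DMSO and kill controls as % inhibition.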
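Throughout, for % inhibition of HepG2 viability (CellTiter-Glo): HepG2-A16-CD81 hepatoma cells plated as in the liver-stage assay but without sporozoites, with DMSO wells as negative and 25 µM puromycin as positive control.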

Row | Structure (SMILES) | % viability of CHO cells ([1]; 2 µM) [%] | % viability of CHO cells ([1]; 20 µM) [%] | % inhibition of HepG2 viability [2] [%] | % inhibition of gametocyte viability ([3]; 1 µM) [%] | % inhibition of gametocyte viability ([3]; 5 µM) [%] | % inhibition of asexual blood stage proliferation ([4]; 2 µM) [%] | % inhibition of asexual blood stage proliferation ([4]; 20 µM) [%] | % inhibition of gametocyte viability ([5]; 1 µM) [%] | % inhibition of gametocyte viability ([5]; 5 µM) [%] | % inhibition of gametocyte viability ([6]; 1 µM) [%] | % inhibition of gametocyte viability ([6]; 5 µM) [%] | % inhibition of liver stage parasite viability [7] [%]
1 | O=C(Cn1cnc2ccccc2c1=O)Nc1ccccc1 | 100 | 84.1 | -0.425 | 27.9 | 25.4 | 29.5 | 71.5 | 1.88 | < 0 | 2.6 | 1.55 | 2.82
2 | O=C(Nc1[nH]c(=O)ncc1F)c1ccccc1 | 103 | 106 | 1.79 | 1.43 | 5.2 | 2.42 | 1.98 | < 0 | < 0 | < 0 | < 0 | 24.1
3 | FC(F)(F)c1cc(C(F)(F)F)c2ccc3nc(-c4nnco4)cn3c2n1 | 93.3 | 124 | 8.21 | 17.1 | 21.3 | 19.6 | 26.8 | < 0 | < 0 | 1.44 | 18 | 17.6
4 | Cc1[nH]c2ccccc2c1CCNCc1ccc(/C=C/C(=O)NO)cc1 | 76.4 | 37.9 | 54.5 | 19.9 | 34.4 | 62.2 | 79.9 | < 0 | < 0 | 31.8 | 3.05 | 72.8
5 | O=C(NCc1cccc2ccccc12)c1cccs1 | 101 | 134 | 7.63 | 13.5 | 24.3 | -14.2 | -4.95 | < 0 | < 0 | < 0 | < 0 | -19.8
6 | O=C1NC(=S)N/C1=C\c1cc(Br)cc(Br)c1O | 91.8 | 63.5 | -2.5 | 1.86 | < 0 | 10.8 | 17.1 | < 0 | < 0 | < 0 | < 0 | -2.17
7 | CN(C)[C@@H]1C(=O)C(C(N)=O)=C(O)[C@@]2(O)C(=O)C3=C(O)c4c(O)c(NC(=O)CN5CCCC5)cc(F)c4C[C@H]3C[C@@H]12 | 99.3 | 125 | 21 | 13.1 | < 0 | 72.1 | 88 | < 0 | < 0 | < 0 | < 0 | -4.53
8 | Cn1c2ccccc2c(=O)c2c(O)cccc21 | 229 | 55 | -9.48 | 26.6 | 21.6 | 20.3 | 11 | 6.28 | < 0 | 7.24 | < 0 | 29.3
9 | CCCCc1ccc(-c2nc(C)c(C(=O)OC)s2)cc1 | 113 | 102 | 0.116 | 5.41 | 22.1 | 36.8 | 59.2 | < 0 | < 0 | < 0 | < 0 | -103
10 | O=C(O)CSc1cc(NS(=O)(=O)c2cccc3cccnc23)c2ccccc2c1O | 95.5 | 80.9 | 2.37 | < 0 | 29.3 | 70.5 | 81 | 0.374 | < 0 | < 0 | < 0 | 35.4
11 | O=C(CP(=O)(O)O)NCCc1cccc(Oc2ccccc2)c1 | 108 | 84.2 | 0.91 | 16.8 | 19.8 | 30.7 | 29.5 | 2.33 | < 0 | < 0 | < 0 | 27.3
12 | O=C(O)/C=C/C=C/c1cccc(Oc2cc(Cl)cc(Cl)c2)c1 | 97.3 | 110 | -6 | < 0 | < 0 | 30.7 | 41.4 | 3.95 | 2.02 | 9.35 | 0.936 | 28.9
13 | O=[N+]([O-])/C(Br)=C/c1ccc(Br)o1 | 89.2 | 99.8 | -4.63 | 23.1 | 57 | 27.6 | 2.9 | 6.32 | 14.3 | 4.3 | 49.5 | 15.9
14 | COc1ccccc1NC(=O)c1ccccc1Sc1ccc([N+](=O)[O-])cc1 | 85.2 | 108 | -1.52 | 17.1 | 14.1 | -1.69 | 81 | 7.24 | 1.71 | 3.21 | 8.85 | 27
15 | O=C(CSc1nnc(Br)n1-c1ccc(C2CC2)c2ccccc12)Nc1ccc(C(=O)O)cc1Cl | 98.5 | 61.4 | -1.62 | 15.4 | 20.5 | 3.71 | 46.7 | < 0 | < 0 | < 0 | < 0 | 27.6
16 | Nc1nnc(-c2ccc(Cl)cc2)s1 | 84.5 | 88.7 | -0.915 | 5.08 | < 0 | 13.1 | 23.9 | < 0 | < 0 | < 0 | < 0 | 26.2
17 | O=C(CC1Sc2ncnn2C1=O)Nc1ccc(Br)cc1 (stereo unspecified) | 100 | 102 | -3.25 | 20.1 | 9.94 | 24.1 | 42.2 | 8.79 | 43.5 | < 0 | 1.92 | 20.8
18 | Nc1nc(O)c2ncn(COC(CO)CO)c2n1 | 83.5 | 59.2 | 3.01 | < 0 | < 0 | 6.2 | 41.8 | < 0 | 0.568 | 7.58 | < 0 | 7.49
